# Test results as given in PubChem BioAssay (NCATS).
# Values joined by “and” are separate entries in the source; they are usually repeats but may differ in a detail not shown here. Equal values may be shown once. Inconclusive results are not listed. Where a call stands in place of a potency, no number is given. More than one record can exist for a structure, and the calls need not agree. Active and inactive are the calls of the source. Unless noted, calls come from the whole dose curve.
# Tests used:
# [1] = biological target: Bile acid receptor (Homo sapiens) (UniProt Q96RI1); test: qHTS assay for small molecule antagonists of farnesoid X receptor signaling (AID 588526); note: potency is the fitted concentration of half-maximal effect
# In short: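 Antagonist mode: titrated compounds tested against chenodeoxycholic acid stimulation (normalized to 50 uM CDCA and DMSO) in GeneBLAzer HEK293T cells for 16 h. Beta-lactamase read by CCF4 fluorescence; IC50 from Hill fits.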
# [2] = biological target: Bile acid receptor (Homo sapiens) (UniProt Q96RI1); test: qHTS assay for small molecule agonists of farnesoid X receptor signaling (AID 588527); conditions: HEK293T FXR-UAS-bla, beta-lactamase ratio, 16 h; stronger effect = higher value; note: series mostly up to about 77 µM
# In short: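 Quantitative HTS used FXR-UAS-bla HEK293T cells with 16 h compound incubation at 37 C. EC50 values came from concentration-response curves normalized to chenodeoxycholic acid.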
# [3] = biological target: Glucocorticoid receptor (Homo sapiens) (UniProt P04150); test: qHTS assay for small molecule agonists of glucocorticoid receptor signaling (AID 588532; active = well fitted curve in the direction sought with a large enough effect in the signal ratio, with a control signal flat; the % refers to the signal ratio); conditions: HeLa MMTV-bla, beta-lactamase ratio, agonist, 18 h; stronger effect = higher value; percent of dexamethasone control, DMSO zero
# In short: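 HeLa GRE-bla reporter cells; 18 h compound exposure at 37 C; 2 h CCF4 loading at room temperature; fluorescence at 460 and 530 nm; EC50 by Hill equation.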
# [4] = biological target: Glucocorticoid receptor (Homo sapiens) (UniProt P04150); test: qHTS assay for small molecule antagonists of glucocorticoid receptor signaling (AID 588533; active = well fitted inhibition curve with a large enough effect in the signal ratio, with a control signal flat, not every such curve was filed as active; the % refers to the signal ratio; note: potency is the fitted concentration of half-maximal effect)
# In short: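 Antagonist-mode qHTS: compound titrations added to GRE-bla HeLa cells, then dexamethasone 2 nM final; 18 h, 37 C. CCF4 FRET fluorescence normalized to dexamethasone and DMSO; IC50 from Hill fit.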
# [5] = biological target: Estrogen receptor (Homo sapiens) (UniProt P03372); test: qHTS assay for small molecule antagonists of estrogen receptor alpha signaling (AID 588513; active = well fitted curve in the direction sought with a large enough effect in the signal ratio, with a control signal flat, not every such curve was filed as active; the % refers to the signal ratio)
# In short: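 Fluorescence from CCF4 substrate after 2 h at room temperature gave reporter activity; cells had been exposed to compound and 0.5nM 17-beta-estradiol for 18 h at 37 C. Hill-equation fitting yielded IC50 and maximal response.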
# [6] = biological target: Peroxisome proliferator-activated receptor delta (Homo sapiens) (UniProt Q03181); test: qHTS assay for small molecule agonists of peroxisome proliferator-activated receptor delta signaling (AID 588534)
# In short: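 Titration series tested in agonist mode on beta-lactamase reporter cells; 18 hrs at 37 C after a 5 hr pre-incubation. Readout: CCF4 fluorescence, 2 hrs RT. Hill equation gives EC50 and maximal response.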
# [7] = biological target: Estrogen receptor (Homo sapiens) (UniProt P03372); test: qHTS assay for small molecule agonists of estrogen receptor alpha signaling (AID 588514); note: nearly all actives have a fitted effect of over 70% in size
# In short: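 Read-out: CCF4 fluorescence from a beta-lactamase reporter in ER-alpha-UAS-bla HEK 293 cells after 18 hrs of compound exposure at 37 C. Normalized to 20 nM 17-beta-estradiol (100%) and DMSO (0%).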
# [8] = qHTS assay for small molecule antagonists of peroxisome proliferator-activated receptor delta signaling (AID 588535; active = well fitted inhibition curve with a large enough effect in the signal ratio, with a control signal flat, not every such curve was filed as active; the % refers to the signal ratio;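 for max response: cells co-treated with a PPAR-delta agonist as stimulator during compound exposure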); conditions: HEK293T PPARd-UAS-bla, beta-lactamase FRET ratio, 18 h; 460 nm channel
# In short: (§1)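 Beta-lactamase reporter read-out (405 nm excitation, 460/530 nm emission) after CCF4 loading for 2 hrs at RT. HEK293T PPAR-delta-UAS-bla cells, 2% charcoal/dextran FBS, compounds for 18 hrs at 37 C. Hill fit gave IC50 and efficacy.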
# [9] = biological target: Peroxisome proliferator-activated receptor delta (Homo sapiens) (UniProt Q03181); test: as above
# In short: as §1
# [10] = qHTS assay for small molecule agonists of retinoid X receptor alpha signaling (AID 588544); conditions: HEK293T RXRa-UAS-bla, beta-lactamase reporter, 18 h; 530 nm emission; note: potency is the fitted concentration of half-maximal effect
# [11] = biological target: Retinoic acid receptor RXR-alpha (Homo sapiens) (UniProt P19793); test: as above
# [12] = biological target: Androgen receptor (Homo sapiens) (UniProt P10275); test: qHTS assay for small molecule agonists of androgen receptor signaling (AID 588515; active = well fitted curve in the direction sought with a large enough effect in the signal ratio, with a control signal flat; the % refers to the signal ratio); conditions: AR-UAS-bla HEK293, beta-lactamase ratio, agonist 16 h; stronger effect = higher value
# In short: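 Stimulation of an AR-responsive β-lactamase reporter in GripTite HEK293 cells was measured after 16 h compound exposure at 37 °C, via CCF4 fluorescence after 2 h RT. EC50 from Hill fits, normalized to R1881 at 30 nM.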
# [13] = biological target: Androgen receptor (Homo sapiens) (UniProt P10275); test: qHTS assay for small molecule antagonists of androgen receptor signaling (AID 588516; active = well fitted curve in the direction sought with a large enough effect in the signal ratio, with a control signal flat, not every such curve was filed as active; the % refers to the signal ratio)
# In short: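 Cells were plated and incubated 5 h, compounds added in titration, then R1881 (10 nM final) as agonist. After 16 h at 37 C, CCF4 substrate was loaded for 2 h at room temperature and fluorescence measured.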
# [14] = biological target: Peroxisome proliferator-activated receptor gamma (Homo sapiens) (UniProt P37231); test: qHTS assay for small molecule agonists of peroxisome proliferator-activated receptor gamma signaling (AID 588536; active = well fitted curve in the direction sought with a large enough effect in the signal ratio, with a control signal flat, not every such curve was filed as active; the % refers to the signal ratio)
# In short: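 Using GeneBLAzer HEK293 cells, response was quantified by CCF4 fluorescence and normalized between basal DMSO (0%) and rosiglitazone 2 uM (100%); curves yielded half-maximal stimulation concentration and efficacy.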
# [15] = biological target: DNA dC->dU-editing enzyme APOBEC-3G (Homo sapiens) (UniProt Q9HC16); test: qHTS for inhibitors of Vif-A3G interactions: Validation (AID 588379; active = well fitted inhibition curve with a large enough effect)
# In short: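 Yellow fluorescence (Ex 488, Em 500-530) of Vif-coexpressing HeLa A3G-eYFP cells, scanned by Acumen cytometer, reports blocked A3G degradation. Cells plated at 700/well overnight at 37 deg C before compound addition, then a further overnight compound incubation at 37 deg C.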
# [16] = biological target: Peroxisome proliferator-activated receptor gamma (Homo sapiens) (UniProt P37231); test: qHTS assay for small molecule antagonists of peroxisome proliferator-activated receptor gamma signaling (AID 588537; active = well fitted inhibition curve with a large enough effect in the signal ratio, with a control signal flat, not every such curve was filed as active; the % refers to the signal ratio; note: potency is the fitted concentration of half-maximal effect)
# In short: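 Read-out: CCF4 fluorescence (ex 405, em 460/530 nm) after 2 h at RT. Cells were HEK293 carrying a UAS-bla reporter and treated 16 h at 37 C with compound plus rosiglitazone (50 nM final). Normalized to rosiglitazone and DMSO.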
# [17] = biological target: Vitamin D3 receptor (Homo sapiens) (UniProt P11473); test: qHTS assay for small molecule antagonists of vitamin D receptor signaling (AID 588541);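 note: receptor activated by calcitriol during compound treatment; series mostly up to about 77 µM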
# In short: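 VDR-UAS-bla HEK293T cells in 2% charcoal-stripped FBS were stimulated with 1-alpha,25-dihydroxyvitamin D3 (3 nM final) plus compound for 16 h at 37 C. The beta-lactamase CCF4 readout was normalized to 50 nM agonist and DMSO, and Hill fits gave IC50.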
# [18] = biological target: Vitamin D3 receptor (Homo sapiens) (UniProt P11473); test: qHTS assay for small molecule agonists of vitamin D receptor signaling (AID 588543)
# In short: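 Reporter cells (HEK293T, VDR-UAS-bla) were seeded in medium with 2% charcoal-stripped serum and incubated 5 h, then compounds in concentration series were added for 16 h at 37 °C. Stimulation was scaled between DMSO basal and 50 nM 1α,25-dihydroxyvitamin D3.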
# Sequence of Vitamin D3 receptor (Homo sapiens) (P11473 whole entry, looked up): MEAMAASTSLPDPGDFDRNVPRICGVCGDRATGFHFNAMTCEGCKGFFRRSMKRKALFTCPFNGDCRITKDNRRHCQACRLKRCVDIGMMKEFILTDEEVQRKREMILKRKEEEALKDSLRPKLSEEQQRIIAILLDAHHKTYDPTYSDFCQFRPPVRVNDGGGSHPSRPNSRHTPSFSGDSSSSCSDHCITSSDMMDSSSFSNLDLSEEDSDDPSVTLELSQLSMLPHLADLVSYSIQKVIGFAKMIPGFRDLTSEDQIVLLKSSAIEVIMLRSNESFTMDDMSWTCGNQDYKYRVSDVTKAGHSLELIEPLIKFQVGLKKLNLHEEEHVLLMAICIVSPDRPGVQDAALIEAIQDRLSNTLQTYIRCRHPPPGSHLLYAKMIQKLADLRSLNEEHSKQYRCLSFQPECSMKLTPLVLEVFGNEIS
# Sequence of Glucocorticoid receptor (Homo sapiens) (P04150 whole entry, looked up): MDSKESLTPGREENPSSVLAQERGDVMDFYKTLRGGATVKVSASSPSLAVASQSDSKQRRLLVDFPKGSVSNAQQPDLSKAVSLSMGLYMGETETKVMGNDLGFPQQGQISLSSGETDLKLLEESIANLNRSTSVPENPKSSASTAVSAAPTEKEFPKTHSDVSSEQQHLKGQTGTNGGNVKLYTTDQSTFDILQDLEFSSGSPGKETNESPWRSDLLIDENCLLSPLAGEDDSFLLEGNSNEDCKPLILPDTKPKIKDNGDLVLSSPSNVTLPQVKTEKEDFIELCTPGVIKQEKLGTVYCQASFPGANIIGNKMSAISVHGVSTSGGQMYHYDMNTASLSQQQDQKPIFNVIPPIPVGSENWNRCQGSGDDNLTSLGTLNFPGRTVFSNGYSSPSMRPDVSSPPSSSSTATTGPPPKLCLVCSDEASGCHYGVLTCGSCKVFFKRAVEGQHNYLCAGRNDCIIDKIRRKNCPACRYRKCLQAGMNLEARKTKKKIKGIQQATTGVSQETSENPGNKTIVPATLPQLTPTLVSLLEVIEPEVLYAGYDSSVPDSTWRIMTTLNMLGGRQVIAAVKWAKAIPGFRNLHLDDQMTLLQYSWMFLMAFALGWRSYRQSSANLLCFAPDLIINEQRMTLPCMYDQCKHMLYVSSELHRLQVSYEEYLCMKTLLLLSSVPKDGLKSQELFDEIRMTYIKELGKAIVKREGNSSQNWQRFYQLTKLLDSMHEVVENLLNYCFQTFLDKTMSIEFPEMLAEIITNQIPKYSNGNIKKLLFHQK
# Sequence of Estrogen receptor (Homo sapiens) (P03372 whole entry, looked up): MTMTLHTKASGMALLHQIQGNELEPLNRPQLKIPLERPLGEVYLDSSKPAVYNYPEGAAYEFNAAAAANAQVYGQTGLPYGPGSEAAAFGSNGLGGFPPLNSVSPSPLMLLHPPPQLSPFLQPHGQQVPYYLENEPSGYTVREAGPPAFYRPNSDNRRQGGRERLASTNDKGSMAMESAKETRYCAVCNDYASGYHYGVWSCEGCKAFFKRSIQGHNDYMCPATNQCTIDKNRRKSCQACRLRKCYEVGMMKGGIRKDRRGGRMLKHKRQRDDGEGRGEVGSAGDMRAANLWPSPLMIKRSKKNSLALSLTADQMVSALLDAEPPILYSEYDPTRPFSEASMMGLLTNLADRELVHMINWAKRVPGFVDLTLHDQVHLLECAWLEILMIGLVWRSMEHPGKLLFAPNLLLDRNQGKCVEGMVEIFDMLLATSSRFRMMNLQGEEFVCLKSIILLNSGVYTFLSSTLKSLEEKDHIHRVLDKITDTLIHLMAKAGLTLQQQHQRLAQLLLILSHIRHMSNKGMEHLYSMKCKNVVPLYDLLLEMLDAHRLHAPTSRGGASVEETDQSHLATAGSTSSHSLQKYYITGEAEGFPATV
# Sequence of Androgen receptor (Homo sapiens) (P10275 whole entry, looked up): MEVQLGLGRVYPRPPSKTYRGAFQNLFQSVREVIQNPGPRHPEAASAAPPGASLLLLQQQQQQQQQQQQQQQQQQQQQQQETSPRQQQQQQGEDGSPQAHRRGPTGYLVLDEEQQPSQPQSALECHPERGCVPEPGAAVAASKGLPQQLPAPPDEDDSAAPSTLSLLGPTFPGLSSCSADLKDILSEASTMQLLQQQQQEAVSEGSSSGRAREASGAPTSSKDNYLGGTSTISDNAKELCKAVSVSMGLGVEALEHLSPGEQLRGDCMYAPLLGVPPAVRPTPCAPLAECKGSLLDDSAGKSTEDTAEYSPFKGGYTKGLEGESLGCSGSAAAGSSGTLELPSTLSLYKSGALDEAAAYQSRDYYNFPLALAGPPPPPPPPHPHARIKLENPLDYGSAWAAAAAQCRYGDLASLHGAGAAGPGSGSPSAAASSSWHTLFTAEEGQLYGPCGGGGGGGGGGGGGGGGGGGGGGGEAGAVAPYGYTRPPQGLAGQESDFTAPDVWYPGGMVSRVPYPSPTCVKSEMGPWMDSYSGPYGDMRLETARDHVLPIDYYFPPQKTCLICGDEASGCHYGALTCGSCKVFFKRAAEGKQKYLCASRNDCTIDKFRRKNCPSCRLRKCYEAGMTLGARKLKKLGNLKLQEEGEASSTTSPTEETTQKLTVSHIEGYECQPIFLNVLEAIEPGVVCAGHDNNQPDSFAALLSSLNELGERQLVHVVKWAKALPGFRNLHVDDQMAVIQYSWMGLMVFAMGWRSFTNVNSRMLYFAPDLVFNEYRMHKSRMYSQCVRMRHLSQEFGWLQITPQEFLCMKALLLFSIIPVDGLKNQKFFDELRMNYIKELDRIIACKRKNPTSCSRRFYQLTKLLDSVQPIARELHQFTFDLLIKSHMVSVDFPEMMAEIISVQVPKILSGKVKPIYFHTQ
# Sequence of Peroxisome proliferator-activated receptor gamma (Homo sapiens) (P37231 whole entry, looked up): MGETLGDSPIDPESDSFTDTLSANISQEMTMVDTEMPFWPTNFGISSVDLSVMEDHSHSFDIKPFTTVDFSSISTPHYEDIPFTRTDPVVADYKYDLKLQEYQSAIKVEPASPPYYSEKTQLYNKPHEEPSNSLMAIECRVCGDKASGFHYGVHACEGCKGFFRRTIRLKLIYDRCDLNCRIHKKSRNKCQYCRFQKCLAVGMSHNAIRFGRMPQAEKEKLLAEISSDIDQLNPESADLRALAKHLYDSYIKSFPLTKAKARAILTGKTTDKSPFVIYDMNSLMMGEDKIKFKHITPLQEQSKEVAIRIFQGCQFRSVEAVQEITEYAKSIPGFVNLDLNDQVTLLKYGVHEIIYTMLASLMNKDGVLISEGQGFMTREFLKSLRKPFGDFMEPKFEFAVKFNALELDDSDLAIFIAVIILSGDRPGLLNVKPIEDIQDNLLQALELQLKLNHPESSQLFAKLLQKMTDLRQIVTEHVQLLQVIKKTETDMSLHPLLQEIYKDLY
# Sequence of DNA dC->dU-editing enzyme APOBEC-3G (Homo sapiens) (Q9HC16 whole entry, looked up): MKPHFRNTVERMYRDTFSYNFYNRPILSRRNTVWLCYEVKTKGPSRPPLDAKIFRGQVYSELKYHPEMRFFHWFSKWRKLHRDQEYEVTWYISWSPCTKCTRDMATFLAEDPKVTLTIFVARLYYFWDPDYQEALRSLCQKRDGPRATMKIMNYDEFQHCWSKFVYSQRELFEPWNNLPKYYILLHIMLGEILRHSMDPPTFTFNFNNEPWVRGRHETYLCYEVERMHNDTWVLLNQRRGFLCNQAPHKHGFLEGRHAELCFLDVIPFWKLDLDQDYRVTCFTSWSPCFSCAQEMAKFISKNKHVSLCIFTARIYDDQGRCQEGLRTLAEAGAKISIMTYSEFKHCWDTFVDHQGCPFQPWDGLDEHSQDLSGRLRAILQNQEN
# Sequence of Retinoic acid receptor RXR-alpha (Homo sapiens) (P19793 whole entry, looked up): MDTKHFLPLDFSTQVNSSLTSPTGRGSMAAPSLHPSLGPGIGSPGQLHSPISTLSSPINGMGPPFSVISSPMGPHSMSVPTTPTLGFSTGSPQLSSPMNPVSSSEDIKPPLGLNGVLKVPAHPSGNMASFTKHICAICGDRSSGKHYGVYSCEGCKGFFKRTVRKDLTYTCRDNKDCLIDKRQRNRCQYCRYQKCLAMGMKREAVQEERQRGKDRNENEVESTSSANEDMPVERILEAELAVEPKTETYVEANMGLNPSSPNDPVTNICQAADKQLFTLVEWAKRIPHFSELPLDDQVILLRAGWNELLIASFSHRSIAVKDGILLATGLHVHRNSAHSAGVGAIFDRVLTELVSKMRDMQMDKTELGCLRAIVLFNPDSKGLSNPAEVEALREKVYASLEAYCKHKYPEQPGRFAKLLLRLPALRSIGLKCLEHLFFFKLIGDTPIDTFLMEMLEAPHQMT
# Sequence of Bile acid receptor (Homo sapiens) (Q96RI1 whole entry, looked up): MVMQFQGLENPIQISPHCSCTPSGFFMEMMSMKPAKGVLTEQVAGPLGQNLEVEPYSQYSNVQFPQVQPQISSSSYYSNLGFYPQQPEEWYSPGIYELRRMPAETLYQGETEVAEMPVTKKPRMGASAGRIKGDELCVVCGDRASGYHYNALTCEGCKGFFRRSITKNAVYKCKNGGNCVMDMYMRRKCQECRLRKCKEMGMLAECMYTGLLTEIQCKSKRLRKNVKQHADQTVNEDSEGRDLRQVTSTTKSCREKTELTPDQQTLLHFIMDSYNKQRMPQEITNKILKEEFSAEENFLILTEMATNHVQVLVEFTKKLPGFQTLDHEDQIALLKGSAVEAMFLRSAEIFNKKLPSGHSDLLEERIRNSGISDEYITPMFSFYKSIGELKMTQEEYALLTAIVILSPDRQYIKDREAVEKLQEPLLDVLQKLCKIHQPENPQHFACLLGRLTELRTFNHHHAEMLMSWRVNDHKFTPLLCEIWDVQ
# Sequence of Peroxisome proliferator-activated receptor delta (Homo sapiens) (Q03181 whole entry, looked up): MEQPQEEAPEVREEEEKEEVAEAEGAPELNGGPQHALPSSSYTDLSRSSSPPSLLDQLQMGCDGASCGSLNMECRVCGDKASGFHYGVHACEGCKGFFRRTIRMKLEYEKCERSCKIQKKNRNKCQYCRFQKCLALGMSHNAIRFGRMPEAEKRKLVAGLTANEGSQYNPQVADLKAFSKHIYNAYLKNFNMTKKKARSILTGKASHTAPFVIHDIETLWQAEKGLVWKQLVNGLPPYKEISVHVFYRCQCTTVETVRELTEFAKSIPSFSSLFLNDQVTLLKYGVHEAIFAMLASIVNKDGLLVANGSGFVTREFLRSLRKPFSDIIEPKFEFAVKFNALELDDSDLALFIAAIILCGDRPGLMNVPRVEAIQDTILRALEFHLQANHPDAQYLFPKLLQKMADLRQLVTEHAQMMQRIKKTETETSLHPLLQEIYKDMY
compound,measurement,setting,value
N[C@@H](Cc1ccc(N(CCCl)CCCl)cc1)C(=O)O,Potency,[1],39.8 µM (active)
same,activation,[2],0.124% (inactive)
same,activation,[3],7.11% (inactive) and 5.34% (inactive)
same,Potency,[4],inactive
NC(=Nc1ccccc1)Nc1ccccc1,outcome,[5],inactive
same,activation,[2],-1.85% (inactive) and 0.0042% (inactive)
same,activation,[3],-8.4% (inactive)
same,outcome,[6],inactive
O=c1oc2ccccc2c(O)c1C(CC(O)c1ccc(-c2ccc(Br)cc2)cc1)c1ccccc1 (configuration not stated),activation,[2],-8.03% (inactive)
CCn1cc(C(=O)O)c(=O)c2ccc(C)nc21,Potency,[7],inactive
same,activation,[2],-0.319% (inactive) and 0.585% (inactive)
same,max response,[8],27.2%
same,outcome,[9],inactive
same,max response,[10],24.5%
same,Potency,[11],inactive
CN(C)CCOC(C)(c1ccccc1)c1ccccn1 (configuration not stated),activation,[2],-1.68% (inactive)
same,outcome,[6],inactive
CN(Cc1cnc2nc(N)nc(N)c2n1)c1ccc(C(=O)N[C@@H](CCC(=O)O)C(=O)O)cc1,activation,[2],-5.02% (inactive)
Oc1ccc(Cl)cc1Cc1ccccc1,activation,[12],-12.3% (inactive)
same,outcome,[13],inactive
same,activation,[3],-0.163% (inactive) and -0.754% (inactive)
same,Potency,[4],inactive
same,outcome,[6],inactive
same,max response,[8],28.1% and 8.37%
same,outcome,[9],inactive
same,outcome,[14],inactive
same,max response,[10],-11.5% and -1.88%
same,Potency,[11],35.5 µM (active) and 39.8 µM (active)
NP(N)(=O)NC(=O)c1ccc(F)cc1,outcome,[15],inactive
CN1C[C@H](CNC(=O)OCc2ccccc2)C[C@@H]2c3cccc4c3c(cn4C)C[C@H]21,outcome,[15],inactive
Cc1ccccc1C(OCCN(C)C)c1ccccc1 (configuration not stated),activation,[2],-1.23% (inactive)
same,outcome,[6],inactive
COc1ccc(Cl)cc1C(=O)NCCc1ccc(S(=O)(=O)NC(=O)NC2CCCCC2)cc1,activation,[2],0.916% (inactive)
O=C(CCCN1CCC(O)(c2ccc(Cl)cc2)CC1)c1ccc(F)cc1,activation,[2],-8.42% (inactive)
CCCN(CCC)S(=O)(=O)c1ccc(C(=O)O)cc1,activation,[2],-0.735% (inactive) and 0.243% (inactive)
same,outcome,[6],inactive
COc1cc2c(c(OC)c1OC)-c1ccc(OC)c(=O)cc1[C@@H](NC(C)=O)CC2,outcome,[5],inactive
same,activation,[2],-2.29% (inactive)
same,activation,[3],-3.94% (inactive) and -2.86% (inactive)
same,Potency,[4],inactive
C[C@H]1O[C@@H](O[C@H]2[C@@H](O)C[C@H](O[C@H]3[C@@H](O)C[C@H](O[C@H]4CC[C@@]5(C)[C@H](CC[C@@H]6[C@@H]5CC[C@]5(C)[C@@H](C7=CC(=O)OC7)CC[C@]65O)C4)O[C@@H]3C)O[C@@H]2C)C[C@H](O)[C@@H]1O,activation,[2],-2.75% (inactive)
same,activation,[3],-14.2% (inactive)
same,Potency,[4],0.355 µM (active)
C#C[C@]1(O)CC[C@H]2[C@@H]3CCC4=Cc5oncc5C[C@]4(C)[C@H]3CC[C@@]21C,activation,[2],-1.05% (inactive)
same,outcome,[6],inactive
CC1(C)NC(=O)N(c2ccc([N+](=O)[O-])c(C(F)(F)F)c2)C1=O,activation,[2],0.399% (inactive)
CN(C)CCN(C)CCc1ccc(Cl)c(Cl)c1,outcome,[15],inactive
c1ccc2c(c1)Nc1ccccc1S2,outcome,[5],inactive
same,Potency,[7],inactive
same,outcome,[6],inactive
same,max response,[8],32.2% and -35%
same,outcome,[9],inactive
same,outcome,[14],inactive
same,Potency,[16],inactive and 39.8 µM (active)
same,max response,[10],2.15% and 8.42%
same,Potency,[11],inactive
Cc1cc(SCc2sc(-c3ccc(C(F)(F)F)c(F)c3)nc2C)ccc1OCC(=O)O,Potency,[1],inactive
same,activation,[2],-2.28% (inactive)
Clc1ccc(COC(Cn2ccnc2)c2ccc(Cl)cc2Cl)cc1 (configuration not stated),Potency,[7],inactive
same,activation,[2],9.99% (inactive)
same,activation,[3],9.41% (inactive)
same,outcome,[6],inactive
CC(C)(C)CC(C)(C)c1ccc(O)cc1,activation,[12],2.26% (inactive)
same,outcome,[13],inactive
same,Potency,[1],inactive
same,activation,[2],3.19% (inactive)
same,activation,[3],4.7% (inactive)
same,outcome,[6],inactive
same,max response,[8],-1.27%
same,outcome,[9],inactive
same,outcome,[17],inactive
same,outcome,[18],inactive
same,max response,[10],-53.5%
same,Potency,[11],inactive
Oc1ccccc1-c1ccccc1,outcome,[5],inactive
same,Potency,[7],inactive
same,outcome,[6],inactive
same,max response,[8],-47.4% and 9.69% and -13.4%
same,outcome,[9],inactive
same,outcome,[14],inactive
same,Potency,[16],39.8 µM (active) and inactive
same,outcome,[17],inactive
same,outcome,[18],inactive
same,max response,[10],9.97% and -12.1% and -6.9%
OCCOc1ccccc1,outcome,[5],inactive
same,Potency,[7],inactive
same,Potency,[1],inactive
same,activation,[2],0.0237% (inactive) and -6.3% (inactive) and -0.639% (inactive)
same,activation,[3],0.307% (inactive) and -9.57% (inactive) and -3.52% (inactive)
same,Potency,[4],inactive
same,outcome,[6],inactive
same,max response,[8],16.7% and 12.5% and -5.77%
same,outcome,[9],inactive
same,outcome,[14],inactive
same,Potency,[16],inactive
same,outcome,[17],inactive
same,outcome,[18],inactive
same,max response,[10],-2.94% and -12.9% and -4.25%
CCCCOCCOCCOCc1cc2c(cc1CCC)OCO2,activation,[2],1.08% (inactive) and -5.21% (inactive)
same,outcome,[6],inactive
CN(C)CCC=C1c2ccccc2CCc2ccccc21,activation,[2],-2.7% (inactive) and 0.944% (inactive)
same,activation,[3],-8.68% (inactive)
